Source: the supplement of paper PMC4166925
± gives the standard deviation of the averaged measurements. Over roughly 33,000 sequences, “E-score (dimensionless, -0.5 to 0.5)” has its median near -0.046; the highest 2% begin near 0.36. The full list was thinned out, with the highest values kept by preference.

These sequences were tested on T1, SpTbr T-box DNA-binding domain (GST fusion) (assay: PBM E-score of 8-mer (E-score (dimensionless, -0.5 to 0.5)); Tbr is Tbrain of the sea star Patiria miniata (Pm) or the sea urchin Strongylocentrotus purpuratus (Sp); higher = stronger binding preference). Conditions: the construct has about 5 more residues each side.
T1 sequence: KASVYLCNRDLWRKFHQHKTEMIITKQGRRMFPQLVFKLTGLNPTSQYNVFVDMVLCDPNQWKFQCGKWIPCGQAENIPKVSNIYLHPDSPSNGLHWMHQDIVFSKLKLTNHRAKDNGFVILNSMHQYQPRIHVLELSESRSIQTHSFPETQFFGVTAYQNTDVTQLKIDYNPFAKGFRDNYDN
Description: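 Universal protein-binding microarray (Agilent AMADID 016060, 60-bp probes with a 35-bp variable region) incubated with 200 nM GST-fused Strongylocentrotus purpuratus Tbr T-box DNA-binding domain (residues 362-554) in PBS pH 7.5. Scored for every ungapped 8-mer (given with its reverse complement) as E-score (range -0.5 to 0.5; >0.45 counts as bound) and Z-score of median probe intensity. Two replicate arrays (datasets 1 and 2).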
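Further: protein at 200 nM in PBS on universal double-stranded arrays.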

Sequence | PBM E-score of 8-mer
GCTCACAC | 0.448 ± 0.0095
ATGCTCTG | -0.168 ± 0.038
CTGCGATC | 0.106 ± 0.1
AAACAGAT | -0.136 ± 0.01
GATCGCAA | 0.2797 ± 0.00053
ACGCGAGA | 0.219 ± 0.016
CCTTGGAG | -0.1541 ± 0.00054
GGAGAACC | 0.0265 ± 0.00056
GACACATC | 0.363 ± 0.028
CTTAGCAC | 0.364 ± 0.0057
TGCGAGAA | 0.36401 ± 0.00027
GCGGGTGA | 0.261 ± 0.03
GACTCGAC | -0.0494 ± 0.0017
AAGGTGCA | 0.35 ± 0.01
AAACACCG | 0.155 ± 0.0066
GTGGCCGA | 0.0547 ± 0.071
GCTTACAC | 0.219 ± 0.012
TACCTATA | -0.192 ± 0.0052
AGAGTTCG | -0.121 ± 0.068
GGGCGAGA | 0.222 ± 0.0041
ACGAAAGT | 0.00641 ± 0.0039
GGGTGCCA | 0.3739 ± 0.003

Sequence | PBM E-score of 8-mer
GCGAGATA | 0.105 ± 0.0039
AGCACTTC | 0.3006 ± 0.0019
TACACTCA | 0.137 ± 0.013
ACATCCAG | 0.11 ± 0.03
AGATCCAT | -0.205 ± 0.039
CTGGCCCC | -0.113 ± 0.035
CGTTGGGA | -0.121 ± 0.024
GCAGGTGA | 0.414 ± 0.011
GGGGTAAC | -0.0298 ± 0.022
CAGGTGCC | 0.388 ± 0.034
ATAATCTC | -0.0752 ± 0.092
AGGCAGAC | -0.227 ± 0.0024
CTGTCATA | 0.122 ± 0.036
AAGGTGGG | 0.242 ± 0.042
GATCAATA | 0.0446 ± 0.036
AGAGTGTA | 0.0671 ± 0.0042
CACACATC | 0.4 ± 0.013
AAGTGCCC | -0.146 ± 0.044
ACTGTTAC | 0.168 ± 0.0045
TTGCCAAA | 0.0607 ± 0.12
CGCGAACA | 0.36 ± 0.019
CGTTTCAA | -0.029 ± 0.015

Sequence | PBM E-score of 8-mer
ATTTGGGC | -0.181 ± 0.017
AGGCATTG | -0.17 ± 0.042
AACACCCT | 0.4 ± 0.0049
ACTCACAT | 0.124 ± 0.049
CCAAAGGA | -0.262 ± 0.032
AGCTAGCG | 0.0935 ± 0.042
CCCGCGAA | 0.371 ± 0.019
TCAACAAA | -0.0651 ± 0.048
CACCTCTG | 0.3929 ± 0.0014
CCATACCG | -0.115 ± 0.017
CAACTCTA | -0.0379 ± 0.031
CCACACTC | 0.374 ± 0.015
CGTTAACC | 0.113 ± 0.07
ACGTGCGG | 0.206 ± 0.011
ATGTCGCA | 0.231 ± 0.039
GTCCACAC | 0.385 ± 0.0075
GACCACCC | -0.0294 ± 0.0021
CTTGACGC | 0.324 ± 0.011
CAAAAAAA | -0.1537 ± 0.00074
TGTGACAA | 0.412 ± 0.0055
GTACTTGA | 0.0232 ± 0.044
CACTTGCA | 0.336 ± 0.012

Sequence | PBM E-score of 8-mer
TACGACTA | -0.13 ± 0.016
ATGTGCCA | 0.374 ± 0.01
AACTTGCG | 0.198 ± 0.0091
ACATATTC | 0.203 ± 0.049
CCCACTTC | 0.171 ± 0.018
CAACACGC | 0.203 ± 0.0098
AAAGTGTT | 0.416 ± 0.035
CCGATCAA | 0.0887 ± 0.014
AACCTATG | -0.15 ± 0.014
ACCACCTC | 0.343 ± 0.046
ACCACCCT | 0.0155 ± 0.074
CTGACAGC | 0.318 ± 0.0042
TAACCCTA | -0.15553 ± 2.1e-05
AGAGGTTC | -0.172 ± 0.065
TGTCAACA | 0.4051 ± 0.0019
CCTGACAG | 0.121 ± 0.0013
AAGCTTAC | -0.128 ± 0.056
ATGACACG | 0.315 ± 0.035
AGAGTGGG | -0.128 ± 0.066
AACGCCTC | 0.35 ± 0.0088
